The compounds below were run on XIP peptide (Xip251-270) (assay: small-molecule binders of XIP peptide, primary screen, biochemical, small-molecule microarray, fluorescence 635/667 nm, 0.5 µg/mL protein (AID 1183)). Conditions: small-molecule microarray binding, fluorescence 635 nm; higher = more signal.
`[N-]=[N+]=NCc1ccccc1C[C@]1(C(=O)NCc2ccccc2)COC(c2ccc(OCCCO)cc2)=N1` showed a composite z-score of 0.689. `COc1ccc([Si](C)(C)[C@H]2[C@H](CC(=O)N(CCO)Cc3ccccc3)O[C@@]3(C(=O)N(Cc4cccc(N5C(=O)c6cccc7cccc5c67)c4)c4ccccc43)[C@@H]2C)cc1` was tested, and the composite z-score was 0.6. Compound `Cc1ccc(S[C@]2(C(=O)NCC(F)(F)F)CC(=O)N(C3Cc4ccccc4C3)[C@@H]2c2ccc(CO)cc2I)cc1` has a composite z-score of -0.273. In the case of `O=[N+]([O-])c1ccc(C[n+]2ccc(CCCO)cc2)o1`, the composite z-score is reported as 0.968. `CCCCC(=C=CC[C@H](O)c1ccccc1OCCO)C[C@H](O)c1cc(Cl)cc(Cl)c1O` gave a composite z-score of 0.832. `CCCNC(=O)[C@@]1(C)c2ccccc2C(=O)N(Cc2ccc(OC(F)(F)F)cc2)[C@H]1c1ccc(CO)cc1` was tested, and the composite z-score was 0.794. With `COc1ccc(C(O)C2C=CC3C(=O)N(c4ccccc4)C(=O)C3N2Nc2ccccc2)c2ccccc12` (configuration not stated) the composite z-score was 0.573. For `CC(C)(C)OC(=O)CC[C@]1(C(=O)NCC(O)CO)N=C(c2ccc(OCCCO)cc2)O[C@H]1c1ccccc1CN=[N+]=[N-]` (some centres not stated), the composite z-score was 0.878. For `CCOC(=O)C=Cc1cccc(OC)c1O`, the composite z-score was 0.36. Work on `C=CCN1C(=O)[C@]2(Cc3ccccc31)N=C(c1ccc(OCCCO)cc1)O[C@@H]2c1ccccc1` yielded a composite z-score of 0.791. `C=CC[C@@]1(C(N)=O)N=C(c2ccc(OCCCO)cc2)O[C@@H]1c1ccccc1N=[N+]=[N-]` was tested, and the composite z-score was 0.231. `C=CCC(OC(C)=O)[C@@H]1[C@@H](N(Cc2cc3ccccc3o2)C(=O)c2cccc3ccccc23)c2cc(OCCCO)ccc2N1C(=O)Cc1ccc(OC)cc1` (some centres not stated) gave a composite z-score of -0.208.
